{
  "source": "PubChem BioAssay AID2685",
  "about": "(National Center for Advancing Translational Sciences (NCATS), 2010)",
  "note": "Out of some 320,000 compounds screened, about 2,100 (0.66%) were called active. Another 53% or so got no clear call; they are omitted. The call rests on the fitted dose curve; in most records, active means well fitted inhibition curve with a large enough effect in the signal ratio, with a control signal flat (not every such curve was filed as active); inconclusive means small, poorly fitted or top-dose-only effect, or effect the other way, or a change in a side signal; inactive means flat fitted curve, though single readings scatter; the % refers to the signal ratio. Only a selection was taken, and actives are over-represented in it overall. Potency means the concentration at half of the fitted maximal effect.",
  "data": [
    {"test": "qHTS Assay for Lipid Storage Modulators in Drosophila S3 Cells;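 on cell number change: cells counted by Cell Tracker Red CMTPX staining in the red channel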; on lipid storage change, negative = inhibition: on the % scale 0 is the no-effect control and ±100 the full control effect", "settings": "BODIPY lipid droplet fluorescence, 18-24 h, cells fed with added oleic acid; cell number change: measured here: cell count max response; series mostly up to 46.1 µM; lipid storage change, negative = inhibition: at the top concentration", "outline": "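Drosophila S3 cells loaded with oleic acid (400 uM, as added) and compounds at several concentrations; lipid droplets imaged by 488-nm laser-scanning cytometry, 500–530 nm intensity and object ratio to cell channel. Percent activity normalized to 20 uM Triacsin C.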", "units": {"cell number change": "%"}, "values": [
      {"smiles": "CN(C(=O)CSc1nnc(-c2ccccc2)n1C)C1CCS(=O)(=O)C1", "note": "(configuration not stated)", "outcome": "inactive"},
      {"smiles": "O=C(Cn1c(-c2ccccc2)c[n+]2ccsc12)c1ccc(Br)cc1", "lipid storage change, negative = inhibition": "21.2% (inactive)"},
      {"smiles": "CCOc1ccc(NC(=O)CCC(=O)NNC(=O)Nc2ccc(Cl)cc2)cc1", "lipid storage change, negative = inhibition": "9.1% (inactive)", "cell number change": 10.6},
      {"smiles": "O=c1[nH]c(C2CCCN(S(=O)(=O)c3ccccc3)C2)nc2c1nnn2Cc1cccc(Cl)c1", "note": "(configuration not stated)", "Potency": "2.59 µM (active)", "cell number change": 7.14},
      {"smiles": "NS(=O)(=O)c1ccc(CCNC(=O)CSc2ccc3ccccc3c2)cc1", "lipid storage change, negative = inhibition": "2.99% (inactive)"},
      {"smiles": "Cc1nc(Cc2ccc(OC(C)C)cc2)[nH]c(=O)c1CC(=O)O", "lipid storage change, negative = inhibition": "17.8% (inactive)", "cell number change": 12.4},
      {"smiles": "C1CCC(Nc2nc3nonc3nc2N2CCSCC2)C1", "lipid storage change, negative = inhibition": "1.7% (inactive)", "cell number change": -7.42},
      {"smiles": "O=C1CC(c2ccco2)CC(O)=C1C=Nc1cc(Cl)cc(Cl)c1", "note": "(configuration not stated)", "Potency": "25.9 µM (active)", "cell number change": 13.6},
      {"smiles": "CCN(CC)c1ccc(NC(=S)NC(=O)C2CCC2)cc1", "Potency": "4.11 µM (active)", "cell number change": -16.8},
      {"smiles": "CCC(C)(C)n1nnnc1C(c1cccc(C#N)c1)N1CCN(c2cccc(C)c2C)CC1", "note": "(configuration not stated)", "lipid storage change, negative = inhibition": "-4.77% (inactive)", "cell number change": 0.845},
      {"smiles": "O=C(CCC(=O)N(CC(=O)NC1CCCCC1)Cc1cccs1)Nc1nccs1", "lipid storage change, negative = inhibition": "13.5% (inactive)", "cell number change": -2.3},
      {"smiles": "CC[n+]1c(/C=C/C=C/N(C(C)=O)c2ccccc2)sc2ccccc21", "outcome": "inactive", "cell number change": 10.1},
      {"smiles": "CCn1c(SC)nnc1-c1sc2cc(Cl)ccc2c1Cl", "lipid storage change, negative = inhibition": "22.8% (inactive)", "cell number change": -4.88},
      {"smiles": "COc1ccccc1NC(=O)Nc1ccc(Br)cn1", "lipid storage change, negative = inhibition": "21.8% (inactive)", "cell number change": -23.3},
      {"smiles": "CC1CN(C(=O)Cn2c(=O)oc3ccccc32)CC(C)O1", "note": "(configuration not stated)", "lipid storage change, negative = inhibition": "17.6% (inactive)", "cell number change": 13.4},
      {"smiles": "CC(=O)c1ccc(OCCCC(=O)Nc2cccc(S(=O)(=O)N(C)C)c2)cc1", "lipid storage change, negative = inhibition": "2.99% (inactive)", "cell number change": 1.3},
      {"smiles": "COc1cc(CC(=O)OCC(=O)NC2CCCCC2C)cc(OC)c1OC", "note": "(configuration not stated)", "lipid storage change, negative = inhibition": "8.4% (inactive)", "cell number change": -2.51},
      {"smiles": "S=C1NCCOCCNC(=S)NCCOCCOCCN1", "lipid storage change, negative = inhibition": "-11.6% (inactive)", "cell number change": 28},
      {"smiles": "CCc1nc(SCC(=O)Nc2ccc(F)cc2)c2c(=O)n(C)c(=O)n(C)c2n1", "lipid storage change, negative = inhibition": "-28.8% (inactive)", "cell number change": 7.11},
      {"smiles": "CCN(CC)C(=O)CSc1nc(C)cc(-c2cccs2)c1C#N", "lipid storage change, negative = inhibition": "-8.02% (inactive)", "cell number change": -17.5},
      {"smiles": "O=C(O)c1cc(-c2ccc(Cl)c(Cl)c2)n(-c2ccc(F)cc2)n1", "outcome": "inactive", "cell number change": 20.6},
      {"smiles": "O=C(N[C@@H](CO)C(=O)NCc1ccccc1)c1ccc(C(F)(F)F)cc1", "outcome": "inactive", "cell number change": 23.3},
      {"smiles": "COc1ccccc1C(=O)NC(=O)COC(=O)c1oc2ccccc2c1C", "lipid storage change, negative = inhibition": "-2% (inactive)", "cell number change": 20},
      {"smiles": "CC(=O)C1=C(O)C(=O)N(CCc2c[nH]c3ccccc23)C1c1ccc(O)cc1", "note": "(configuration not stated)", "lipid storage change, negative = inhibition": "-9.82% (inactive)", "cell number change": -2.81},
      {"smiles": "N=c1oc2ccccc2cc1C(=O)Nc1ccccc1", "outcome": "inactive", "cell number change": 8.78},
      {"smiles": "Cc1c(C(=O)N(Cc2ccc(Cl)cc2)C2CCS(=O)(=O)C2)oc2ccccc12", "note": "(configuration not stated)", "Potency": "9.2 µM (active)", "cell number change": -19.8},
      {"smiles": "CC(=O)Nc1ccc(OC(=O)c2cc([N+](=O)[O-])ccc2Cl)cc1", "lipid storage change, negative = inhibition": "-0.987% (inactive)"},
      {"smiles": "CN=Cc1nc(-c2ccccc2)oc1O", "outcome": "inactive", "cell number change": 3.36},
      {"smiles": "CC1CN(C(=O)CCN2C(=O)c3ccccc3C2=O)CC(C)O1", "note": "(configuration not stated)", "lipid storage change, negative = inhibition": "3.2% (inactive)", "cell number change": 7.71},
      {"smiles": "CN(Cc1ccccc1)CC(O)COc1ccc(CNCCOc2cccnc2)cc1", "note": "(configuration not stated)", "lipid storage change, negative = inhibition": "9.6% (inactive)", "cell number change": 3.58},
      {"smiles": "Cn1cccc1C(=O)NC(=O)COC(=O)CC12CC3CC(CC(Br)(C3)C1)C2", "Potency": "7.31 µM (active)", "cell number change": 2.25},
      {"smiles": "O=C(Cc1ccc(F)cc1)N1CCN(c2ccc([N+](=O)[O-])cc2)CC1", "outcome": "inactive", "cell number change": 11.6},
      {"smiles": "CC(=O)Nc1ccc2c(c1)nc(CCN1CCN(c3ccccn3)CC1)n2C", "outcome": "inactive", "cell number change": -2.13},
      {"smiles": "CN(C)CCn1c2ccccc2c2nc3ccc([N+](=O)[O-])cc3cc21", "Potency": "7.31 µM (active)", "cell number change": -46.5},
      {"smiles": "C=CCNC(=S)NNC(=O)C(CCCC)CC(C)O", "note": "(configuration not stated)", "Potency": "29.1 µM (active)", "cell number change": -5.26},
      {"smiles": "Cc1cc(C)c2nc(NC(=O)c3ccc([N+](=O)[O-])o3)sc2c1", "lipid storage change, negative = inhibition": "-12.7% (inactive)", "cell number change": 8.03},
      {"smiles": "CC(C)(C)OC(=O)CN1C(=O)S/C(=C\\c2ccc(-c3cccc(C(=O)O)c3)o2)C1=O", "lipid storage change, negative = inhibition": "-14.2% (inactive)", "cell number change": 2.36},
      {"smiles": "O=C(N/N=C/c1cccc([N+](=O)[O-])c1)c1ccc2c(c1)OCCO2", "outcome": "inactive", "cell number change": 23.7},
      {"smiles": "COc1ccc(OC)c(NC(=O)NCCCCc2ccccc2)c1", "Potency": "2.91 µM (active)", "cell number change": -13.4},
      {"smiles": "CC(NC(=O)CC1Nc2ccccc2NC1=O)c1ccccc1", "note": "(configuration not stated)", "outcome": "inactive"},
      {"smiles": "CS(=O)(=O)N(Cc1ccccc1)c1ccc(C(=O)N2CCc3ccccc3C2)cc1", "lipid storage change, negative = inhibition": "-15.5% (inactive)", "cell number change": 13.2},
      {"smiles": "COc1cc(S(=O)(=O)N2CCC(c3nc4ccccc4s3)CC2)ccc1S(=O)(=O)N1CC(C)CC(C)C1", "note": "(configuration not stated)", "outcome": "inactive", "cell number change": 0.159},
      {"smiles": "COc1ccccc1NNC(=O)c1cc(C(C)(C)C)nn1Cc1ccccc1", "lipid storage change, negative = inhibition": "3.58% (inactive)", "cell number change": 13.3},
      {"smiles": "Cc1ccc(CN2CCN(Cc3cnc(N4CCOCC4)s3)CC2CCO)cc1", "note": "(configuration not stated)", "lipid storage change, negative = inhibition": "-24.1% (inactive)", "cell number change": -2.17},
      {"smiles": "O=C1C=C(NCCN2CCOCC2)C(=O)c2cnccc21", "Potency": "11.6 µM (active)", "cell number change": -9.98},
      {"smiles": "COc1cc(C(c2sc3ncnn3c2O)N2CCN(c3ccccc3F)CC2)cc(OC)c1OC", "note": "(configuration not stated)", "lipid storage change, negative = inhibition": "1.93% (inactive)", "cell number change": 14.8}
    ]}
  ]
}
